The source of these data is PubChem BioAssay.

Activity calls are given as the source filed them. Unless noted, the rule behind the calls is not given here.

Test [1] in a line: resazurin metabolic signal in HepG2 cells – cell-based, resazurin fluorescence, 24 h, PK04 Diversity Set, profiling panel (AID 1172). Note: test concentration not given here. The following applies: HepG2 viability, higher = more signal. A general note: Resazurin is reduced to fluorescent resorufin, in cell work by metabolically active cells.
Test [2] can be described thus: budding yeast growth changes without added modifier – OD600, strain BY4716, 24 h, basal condition, primary screen (AID 1173). The following applies: S. cerevisiae BY4716 growth, OD600, 24 h; higher = more signal, called active from +8 up or from −8 down.
The nature of test [3]: viability profiling in MM1S myeloma cells – cell-based, resazurin fluorescence, basal, 24 h, PK04 Diversity Set, profiling panel (AID 1174).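 Note: MM1S multiple myeloma cell line; test concentration not given here.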 To be noted: higher = more signal, called active from +8 up or from −8 down.
The target in test [4] is Dihydroorotate dehydrogenase (quinone), mitochondrial (Plasmodium falciparum (isolate 3D7)) (UniProt Q08210). Briefly: inhibition of P. falciparum DHODH – biochemical, C-terminal His tag, absorbance 600 nm, primary screen (AID 1175).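 Note: recombinant parasite enzyme with a five histidine tag at its C terminus; test concentration not given here.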 To be noted: PfDHODH enzyme, DCIP absorbance 600 nm; higher = more signal, called active from +8 up or from −8 down.
Chain of Dihydroorotate dehydrogenase (quinone), mitochondrial (Plasmodium falciparum (isolate 3D7)) (Q08210 whole entry, looked up): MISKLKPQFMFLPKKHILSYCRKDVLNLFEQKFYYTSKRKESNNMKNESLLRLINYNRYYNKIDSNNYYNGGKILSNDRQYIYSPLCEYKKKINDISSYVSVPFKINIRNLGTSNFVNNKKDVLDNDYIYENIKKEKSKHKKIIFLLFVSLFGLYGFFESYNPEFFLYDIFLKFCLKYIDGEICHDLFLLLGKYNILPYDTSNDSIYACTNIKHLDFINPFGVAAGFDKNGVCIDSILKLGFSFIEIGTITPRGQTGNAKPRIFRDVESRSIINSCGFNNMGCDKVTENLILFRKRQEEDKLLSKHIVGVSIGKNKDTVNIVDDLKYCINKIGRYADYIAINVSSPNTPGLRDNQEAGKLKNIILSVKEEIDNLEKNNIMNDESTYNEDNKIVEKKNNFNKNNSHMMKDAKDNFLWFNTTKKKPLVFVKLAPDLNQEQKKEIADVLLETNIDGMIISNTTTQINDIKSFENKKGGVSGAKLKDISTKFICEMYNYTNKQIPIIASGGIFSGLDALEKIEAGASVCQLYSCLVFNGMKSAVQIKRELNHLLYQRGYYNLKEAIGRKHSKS
Test [5] in a line: inhibition of PAO1 biofilm formation – strain PAO1, LB-PBS medium, absorbance 600 nm, primary screen (AID 1176). Note: test concentration not given here. The following applies: P. aeruginosa PAO1 growth/biofilm, A600, 12 h; higher = more signal.
The nature of test [6]: growth modulation of vineyard yeast isolate – strain RM11-1a, OD600, basal, 24 h, primary screen (AID 1177).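 Note: cultures grown under basal conditions with no added stressor; test concentration not given here.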 To be noted: S. cerevisiae RM11-1a growth, OD600, 24 h; higher = more signal, called active from +8 up or from −8 down.
Test [7] is described as follows: growth of efflux-deficient E. coli DRC39 – strain DRC39, OD650, 24 h, E. coli filamentation inducers, primary screen (AID 1178).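 Note: growth measured as culture turbidity by optical density at 650 nm; test concentration not given here.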 The following applies: E. coli DRC39 acrAB, higher = more signal, called active from +8 up or from −8 down.
Test [8] is described as follows: growth of efflux-deficient E. coli DRC39 – strain DRC39, OD650, 48 h, E. coli filamentation inducers, primary screen (AID 1179).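 Note: screen aims at cell division blockers that make cells filament.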 To be noted: E. coli DRC39 delta-acrAB growth, higher = more signal, called active from +8 up or from −8 down.
Test [9] in a line: viability profiling in RPMI8226 myeloma cells – cell-based, resazurin fluorescence, basal, 24 h, PK04 Diversity Set, profiling panel (AID 1180).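 Note: RPMI8826 multiple myeloma cell line at 5000 cells per well; test concentration not given here.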 The following applies: higher = more signal.
Test [10] addresses E3 ubiquitin-protein ligase XIAP (Homo sapiens) (UniProt P98170). In words: small molecules binding XIAP protein – biophysical, small-molecule microarray, fluorescence 635 nm, primary screen (AID 1181).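 Note: score merges 667 nm emission and signal to noise over triplicate slides.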 To be noted: higher = more signal.

Chain of E3 ubiquitin-protein ligase XIAP (Homo sapiens) (P98170 whole entry, looked up): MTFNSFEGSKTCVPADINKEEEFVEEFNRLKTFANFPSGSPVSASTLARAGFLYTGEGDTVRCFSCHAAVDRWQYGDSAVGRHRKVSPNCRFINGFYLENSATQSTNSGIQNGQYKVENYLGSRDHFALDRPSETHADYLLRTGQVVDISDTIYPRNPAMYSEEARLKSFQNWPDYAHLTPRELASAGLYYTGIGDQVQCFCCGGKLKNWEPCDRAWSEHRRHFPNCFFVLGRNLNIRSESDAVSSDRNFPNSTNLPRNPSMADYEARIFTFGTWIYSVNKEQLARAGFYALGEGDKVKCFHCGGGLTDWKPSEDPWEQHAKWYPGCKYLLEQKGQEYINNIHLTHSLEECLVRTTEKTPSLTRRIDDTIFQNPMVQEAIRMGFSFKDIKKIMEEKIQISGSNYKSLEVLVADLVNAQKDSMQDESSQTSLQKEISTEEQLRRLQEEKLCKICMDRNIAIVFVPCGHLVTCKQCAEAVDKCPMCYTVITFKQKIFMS

In the case of `C[C@@H]1CC[C@H]2C(=O)O[C@@H](Cc3ccccc3)CN2[C@H]1c1ccc(Br)cc1`, the z-score in [1] was 0.603; in [2] it was -1.06 (inactive); in test [3], 0.656 (inactive); in test [5], -0.491 (inactive); in test [6] it was 0.37 (inactive); in test [7], -0.402 (inactive). In addition, the z-score is -0.161 (inactive) in [8] and 0.0066 in [9]. The composite z-score in [4] is 0.245 (inactive); in test [10] it was 0.0871.

With `CC(C)CCN1CCc2nc(COc3ccccc3)c3c(c2C1)CO[C@@H](C)C3`, the z-score in test [1] is -0.226; in test [2], -0.83 (inactive); in test [3], 0.291 (inactive); in test [5], 0.462 (inactive); in test [6], 0.288 (inactive); in [7] it was 1.1 (inactive). The z-score is -0.341 (inactive) in test [8] and 0.327 in test [9]. Also, the composite z-score is 0.0368 (inactive) in test [4] and -0.161 in test [10].

For `CC(C)C[C@H](NC(=O)CCC1CC(OC(=O)NCc2cccc3ccccc23)CC2(CCCC(COC(=O)NCc3ccccc3)O2)O1)C(=O)NCC(c1ccccc1)c1ccccc1` (stereo not given in full), the z-score was 0.1 in [1]; -0.245 (inactive) in [2]; 0.284 (inactive) in [3]; 0.851 (inactive) in test [5]; -0.0457 (inactive) in [6]; 0.64 (inactive) in test [7]. The z-score was 0.628 (inactive) in test [8] and 0.731 in test [9]. In addition, the composite z-score in test [4] was -0.79 (inactive); in test [10], -0.242.

For `CC(=O)OC[C@H]1O[C@@H](ON=C(C)CCN2CCCc3nc(C)c(C)cc32)[C@H](OC(C)=O)[C@@H](OC(C)=O)[C@@H]1OC(C)=O`, the z-score in [1] was -0.288; in [2] it was 0.131 (inactive); in [3], 0.188 (inactive); in [5], -0.503 (inactive); in [6], -0.45 (inactive); in [7] it was -0.925 (inactive). Moreover, the figures for the z-score in test [8] and in test [9] were -1.26 (inactive) and 0.529, respectively. Besides, the composite z-score in test [4] was -2.04 (inactive); in test [10], -0.138.

Consider `CCOC(=O)CCN1C(=O)[C@H]2[C@H]3[C@H](O)[C@H](O)CC(=NOCC(C)C)[C@H]3CC[C@H]2C1=O`, for which the z-score is -0.823 in [1]; 0.265 (inactive) in test [2]; -0.662 (inactive) in [3]; 0.246 (inactive) in test [5]; 0.628 (inactive) in [6]; 0.692 (inactive) in [7]. Further, the z-score in test [8] is 0.686 (inactive); in test [9], -0.876. For the same molecule, the values for the composite z-score in test [4] and in test [10] were -1.19 (inactive) and -0.22, respectively.

For `O=C1CCCC=C1C(O)CCOC(c1ccccc1)(c1ccccc1)c1ccccc1` (stereo not given), the z-score in test [1] was 0.0714; in test [2] it was -0.529 (inactive); in test [3] it was 0.0795 (inactive); in [5] it was 0.368 (inactive); in test [6] it was 1.25 (inactive); in test [7] it was 0.0368 (inactive). Moreover, the z-score in test [8] was -0.356 (inactive); in [9] it was -0.193. The results for the composite z-score in test [4] and in test [10] were 0.466 (inactive) and 0.412, respectively.

As to `CC(C)=CCCC(C)=CCON=C1C[C@@H](O)[C@@H](O)[C@@H]2[C@@H]3C(=O)N(c4ccc(F)cc4F)C(=O)[C@@H]3CC[C@@H]12`, the z-score in [1] was 0.387; in test [2] it was -1.38 (inactive); in test [3], 0.77 (inactive); in test [5], 0.519 (inactive); in test [6], 0.225 (inactive); in [7], 0.781 (inactive). For the same molecule, the z-score in test [8] was 0.345 (inactive); in test [9], 0.75. The composite z-score is 0.263 (inactive) in [4] and -0.336 in test [10].

With `Cc1cc2c(nc1C)CCCCN2CC(C)ON=C1[C@H]2CCn3c(=O)n(-c4ccccc4)c(=O)n3[C@H]2[C@H](O)[C@@H]2O[C@H]12` (stereo not given in full), the z-score in [1] is -1.22; in [2], -0.683 (inactive); in test [3], -3.13 (inactive); in [5], -0.525 (inactive); in test [6], 0.722 (inactive); in test [7] it was 0.588 (inactive). The z-score in test [8] is 1.2 (inactive); in [9] it was -0.459. Also, the composite z-score was -0.498 (inactive) in test [4] and -0.327 in [10].

`CCOC(=O)[C@H](CC(C)C)NC(=O)CCC1CC(OC(=O)NCc2cccc3ccccc23)CC2(CCCC(COC(=O)NCCc3ccc(Cl)cc3)O2)O1` (stereo not given in full): the z-score is 0.568 in [1]; -1.89 (inactive) in test [2]; 1.15 (inactive) in test [3]; 0.262 (inactive) in [5]; -1.2 (inactive) in [6]; 0.389 (inactive) in [7]. The z-score in test [8] was -0.214 (inactive); in test [9], 1.3. Further, the composite z-score in test [4] is -1.16 (inactive); in [10], -0.0559.

As to `CCN1C(=O)[C@H]2[C@H]3[C@H](O)[C@H](O)CC(=O)[C@H]3CC[C@H]2C1=O`, the z-score is -0.195 in test [1]; -0.286 (inactive) in [2]; -0.242 (inactive) in test [3]; -0.543 (inactive) in [5]; -0.896 (inactive) in [6]; -0.519 (inactive) in [7]. For the same molecule, the z-score in test [8] is -0.177 (inactive); in test [9], -0.0216. Moreover, the composite z-score in test [4] was -0.794 (inactive); in test [10], -0.0476.

In the case of `COC(=O)CC=C[C@@H](C)[C@@H](C=NOC[C@H]1O[C@H](c2ccccc2)C=C[C@@H]1Oc1ccc(OC)cc1)OC`, the z-score in [1] was 0.167; in [2], 0.805 (inactive); in test [3] it was 0.0784 (inactive); in test [5] it was 0.335 (inactive); in test [6], 0.065 (inactive); in test [7], 0.0177 (inactive). The values for the z-score in test [8] and in test [9] were -0.0331 (inactive) and 0.264, respectively. Also, the figures for the composite z-score in test [4] and in test [10] were 0.388 (inactive) and 0.127, respectively.

With `CC(C)CON=C1C[C@@H](O)[C@@H](O)[C@@H]2[C@@H]3C(=O)N(Cc4ccc5c(c4)OCO5)C(=O)[C@@H]3CC[C@H]12`, the z-score was 0.259 in [1]; 0.151 (inactive) in [2]; -0.146 (inactive) in [3]; -0.626 (inactive) in test [5]; 0.812 (inactive) in test [6]; 0.0036 (inactive) in test [7]. The z-score in [8] was -0.0961 (inactive); in test [9] it was -0.0651. Besides, the composite z-score in test [4] was 0.834 (inactive); in test [10] it was -0.184.

In the case of `C[C@@H](c1ccccc1)N1C(=O)[C@H]2[C@H]3[C@H](O)[C@H](O)CC(=NO[C@@H]4O[C@H](CO)[C@@H](O)[C@H](O)[C@H]4O)[C@H]3CC[C@H]2C1=O`, the z-score in [1] was -0.495; in test [2], 0.561 (inactive); in test [3], 0.174 (inactive); in test [5], 0.389 (inactive); in test [6], 0.0857 (inactive); in [7] it was -0.837 (inactive). For the same molecule, the values for the z-score in [8] and in test [9] were 0.11 (inactive) and 0.577, respectively. In addition, the composite z-score in test [4] was -0.28 (inactive); in [10], 0.057.
